# Measurements reported in the supplement of paper PMC10105736.
# B1: bin3 (protein)
# chain: MEKRLSDSPGDCRVTRSTMTPTLRLDQTSRQEPLPQQPDNGPAAAPGKSKSPTPLPGKSQAAQHHQFRAPQQQQGPKNRNKAWSKRQHKAGGKHNPSACVGASSGQAQSTGSSVIAATLLPTAASAHKADLENIQNIHNKNLTAGGGVNHHGNAGTAHHGGGGGAGAHHAAAGGHHHHHNTRLAQNAAAGGASGGGTIQMHKKMLRGHHHHVLCAGNNANHTCCLVTGCNGSSIGGVGVAGSGGATASAGGGGASCKEAQSCKDTSSLSGNSSIAGSAGAGNAVHYCCGRSKFFLPEKRLRKEVIVPPTKFLLGGNISDPLNLNSLQNENTSNASSTNNTPATTPRQSPITTPPKVEVIIPPNIHDPLHLLDPVDSMEYEKQLTSPMKRAGPGGGMLHHRQHHYRTRKNRKRRRFDSNNTSHAGDEGGVGSELTDEPPLPAATSSLAASPVAAPLNVGGSLLLSESAAPAPGETAEMGQQQEQAHVHSPQSASTTTTAAEMPTPTPTSAAAATATAEHKEQSAPAPTATSSPQRQQQHVAAAAEELPTPETSAAAETPAEEMLLSCSATSASLVASTLAERRASRDLRLDLSSTCYGVGGTGLSFGGSISSSVGSSFGGGGRKRKISESSTSQKSKKFHRHDAMDKIVSPVVPQPGAWKRPPRILQPSGARKPSTRRSTSVSESELLSPVEEQPPKQLPLIGVEIPRDDTPDLPDHGLGSPLSTTSGATSHTAGEQDSLAGVDISMGDTLGSGVVGKAPLTSSLMLEPAKIPPIKMLPKFRADGLKYRYGNFDRYVDFRQMNEFRDVRLQVFQRHVELFENKDILDIGCNVGHMTITVARHLAPKTIVGIDIDRELVARARRNLSIFVRIPKEEKLLEVKAEPTVDAKANIAVKDETSGAAHKKTRRGKRRRKVHQGIHHHHHHHHDLEQLQQQQKLNSLLVKPHEFFPISFPLTYGRIPRILSSSKSPNMLGNKNQFPANVFFRHTNYVLKDESLMASDTQQYDLILCLSVTKWIHLNFGDNGLKMAFKRMFNQLRPGGKLILEAQNWASYKKKKNLTPEIYNNYKQIEFFPNKFHEYLLSSEVGFSHSYTLGVPRHMNKGFCRPIQLYAKGDYTPNHVRWSDAYYPQTPYEAYRGIYATLPVHRMGGGGSSAGGSNSGHAQMLHLSSSSRSQNYDTPHYAGSASGSASCRQTPMYQPTYNPLETDSYQPSYDMEYLNHMYVFASPLYQTVWSPPASLRKSSSHTPVFGSVRDAELDGDGSGGGGSGGGSYHRHVYPPNDDTCSPNANACNAFNSIRDADTDDSNQLPGGSRRHVYATNCGESSSSPQVNHHDAVGEFVDGLMDDEQKSSTGGGTGGAAYCDLSDA
# B2: MP1 (protein)
# chain: MEPHFFFTVLWMLLMGTSSTYAQEIFGYCRTPDENSGTCINLRECGYLFELLQSEEVTEQDRRFLQASQCGYRNGQVLEKHFCFTNVQICCANSRMRNQQPQWGNHPQPTQTTKPTKRSGTKLLPMAPNCGENFGDRVVGGNETTKREFPWMALIEYTKPGNVKGHHCGGSLINHRYVLTAAHCVSAIPSDWELTGVRLGEWDASTNPDCTVGKNGRRDCNEPYVDYPVEERIPHPQYPGNSRDQLNDIALLRLRDEVQYSDFILPVCLPTLASQHNNIFLGRKVVVAGWGRTETNFTSNIKLKAELDTVPTSECNQRYATQRRTVTTKQMCAGGVEGVDSCRGDSGGPLLLEDYSNGNSNYYIAGVVSYGPTPCGLKGWPGVYTRVEAYLNWIENNVRA
# B3: Pdi (protein)
# chain: MKFLICALFLAASYVAASAEAEVKVEEGVLVATVDNFKQLIADNEFVLVEFYAPWCGHCKALAPEYAKAAQQLAEKESPIKLAKVDATVEGELAEQYAVRGYPTLKFFRSGSPVEYSGGRQAADIIAWVTKKTGPPAKDLTSVADAEQFLKDNEIAIIGFFKDLESEEAKTFTKVANALDSFVFGVSSNADVIAKYEAKDNGVVLFKPFDDKKSVFEGELNEENLKKFAQVQSLPLIVDFNHESASKIFGGSIKSHLLFFVSREGGHIEKYVDPLKEIAKKYRDDILFVTISSDEEDHTRIFEFFGMNKEEVPTIRLIKLEEDMAKYKPESDDLSAETIEAFLKKFLDGKLKQHLLSQELPEDWDKNPVKVLVSSNFESVALDKSKSVLVEFYAPWCGHCKQLAPIYDQLAEKYKDNEDIVIAKMDSTANELESIKISSFPTIKYFRKEDNKVIDFNLDRTLDDFVKFLDANGEVADSEPVEETEEEEEAPKKDEL
# B4: Hel25E (protein)
# chain: MADNDDLLDYEDEEQTETTAVENQEAPKKDVKGTYVSIHSSGFRDFLLKPEILRAIVDCGFEHPSEVQHECIPQAVLGMDILCQAKSGMGKTAVFVLATLQQLEPSDNNTCHVLVMCHTRELAFQISKEYERFSKYMPTVKVAVFFGGMAIQKDEETLKSGTPHIVVGTPGRILALIRNKKLNLKLLKHFVLDECDKMLEQLDMRRDVQEIFRSTPHGKQVMMFSATLSKDIRPVCKKFMQDPMEVYVDDEAKLTLHGLQQHYVNLKENEKNKKLFELLDVLEFNQVVIFVKSVQRCVALSQLLTEQNFPAIGIHRGMTQEERLNRYQQFKDFQKRILVATNLFGRGMDIERVNIVFNYDMPEDSDTYLHRVARAGRFGTKGLAITFVSDENDAKILNEVQDRFDVNISELPEEIDLSTYIEGR
# B5: wda (protein)
# chain: MSLPSASNHAHAASPVYSNSNNNKSSASSKKTSSKNDLLRCAVGLLLKQKNYVSNERFRRSDFLLLQNKQQFAVNKMLDTDLHGGNSFTFSNVQVITNNQHTVDQQFGRFSQFVEAQAEPLRLEMKRFYGPMLCHFYLDLLKAREPRGAVELLRKYAHLVAPVDMYDAPPPTKINGCSTTANESTFNIRFAKEAQDTGDTELDYFMRLVQTLSGYTRLEAAESDDTVAHFRSSKYELHTTAVVVNRICAYLQRRGHVLIMNLLYTWLHVHIVENEQRAFSEDHLLGLTDDLEGEDGEDDVVSKPAVTLNTRGDIRPSKSLTEKSNRKRPAEEPNIMLETDIKQEVETDESAELSKLQLNIDACLDTLKSATEQILKSQVELPRFLRISERSRGLTSAHLDPSECHMLAGFDNSAVQLWQLNQSYCRGKSFYRRYPQKRCPWELNNCANQEEETDEDSSDEDVKCSEEERRERNRARHCKYADNSYNEYGGFQLRGHTKGVTDVRFSAHYPLMYSVSKDATMRCWRAHNLHCAAIYRSHNYPIWCLDESPVGQYVVTGSKDLSARLWSLEKEHALIIYAGHTQDVECVAFHPNGNYIATGSADHSVRLWCATSGKLMRVFADCRQAVTQLAFSPDGKMLAAAGEETKVRIFDLAAGAQLAELKDHSASISSLSWSTHNRHLATACSDGTLRLWDIKKLSPMSDNSSAGSSSSATTNRVLTVNSSCQRLVDVFYGTSKTLYCIGT
# B6: CG2678 (protein)
# chain: MMHSAKNVCRTCMDETGTLVDIFANVRDPVLDEPEMSLSHILARCTERPVKRGDLLPQFICVSCVLAVQNAFRFKWQSEQSYQHFFRVLNQSGAPENQVHLAACNGDKNQIINQKMQLKSDRQQDTQQMTKTQKPDDDLSQKQTLQAKLQEGNIDGPPESFTLHPRKRTCRTEEQADMIPKEATRSTKMICDADGYYNCPHCSKRFCSQTQLRTHITDLCNRCPYCPRTYMQKSNLKRHLRNHLSKPAHKCFHCSKAFMRKDHLKRHLRTHDSDGPLSCSQCSAVFIEHVQLEIHRREHKQRPGSSKSESTKDPDSDDSDQAQDLKPKWTKNTFNGTCSIPPMLKPKPICDICQKKFSSVYALKRHMLTHNRQHHLKKCTYCSEEFKTEKHLKRHERGHMGDLFRCEFCSLVFVDVNYLRKHKKRIHSNNVIAM
# B7: CG5532 (protein)
# chain: MPVDWFGYVYAATVAAGGIMGYAKAGSIPSLGAGLAFGALLGYGAHLNSQDTPRPLLQLGTSLFLAGLMGARWNRSGKLMPAGMVCMLSVAALVKNLATYNRYLMPAGTKAP
# B8: okr (protein)
# chain: MRRSLAPSQRGPLRPESRHSFTPPLLKKNKRSCQQELEREQELDRRRLGALRDASNTSELPLPIRFTANSEYELAIAKVLARKFKVPMDNYVPDYGGKRVLGVRRCISRRPLHDPMACNALVLFHPPAYTEHERMGMDPTKVLVHVVVDPLLSNILRPHQREGVRFMYECVEGKRGNFNGCIMADEMGLGKTLQCVTLVWTLLRQGPECKPTINKAIVVSPSSLVKNWEKEFTKWLHGRLLCLPMEGGTKENTIRALEQFSMTSARLGTPVLLISYETFRIYAEILCKYEVGMVICDEGHRLKNSDNLTYQALMGLKTKRRVLLSGTPIQNDLTEYYSLVNFVNPEMLGTAAVFKRNFESAILRGQNTDSTEQERQRAIEKTQELIGLVDQCIIRRTNQILTKYLPVKFEMVICAKLTAIQLELYTNFLKSDQVRRSLADCNEKASLTALADITTLKKICSHPDLIYEKLTAREKGFENSQNVLPSNYKPKDLNPELSGKFMLLDFMLAAIRAEGNDKVVLISNYTQTLDLFEQLARKRKYGFVRLDGTMSIKKRSKVVDRFNDPESDSFLFMLSSKAGGCGLNLIGANRLFMFDPDWNPANDEQAMARVWRDGQKKPCYIYRLVASGSIEEKILQRQTHKKSLSSTIIDNNESAEKHFTRDDLKDLFTFDANILSDTHDKLKCKRCVQNIQMKPPPEDTDCTSHLSQWYHCSNNRGLPDNILAQAWMDCKCVSFVFHHRSQAQEIVPSAEEEATDQPEEKPESRKRSSTPASDDSADEDFRGF
# B9: kdn (protein)
# chain: MSLYRISARKLSEAQKLPNVGAYVRMIAADGKSLRDVLAAKVPQEQERVKNFRKQHGATKMGETTIDMMYGGMRGIKALVTETSVLDADEGIRFRGLSIPECQKVLPAADGGTEPLPEGLFWLLLTGEVPTKSQVQQLSREWAERAALPQHVVTMLNNMPTTLHPMSQFAAAVTALNHDSKFAKAYSDGVHKSKYWEYVYEDSMDLIAKLPVVAATIYCNTYRGGKGSRSIDSSLDWSANFVKMLGYDNAPFTELMRLYLTIHSDHEGGNVSAHTVHLVGSALSDPYLSFAAGLNGLAGPLHGLANQEVLVWLRKLQKEAGNNPSEEQLKEYIWKTLKSGQVVPGYGHAVLRKTDPRYTCQREFALKHLPEDETFQLVSKIYKVVPPILTETGKVKNPWPNVDAHSGVLLQYYGMKEMNYYTVLFGVSRALGVLASLVWDRALGLPIERPKSFSTDLLVKMVQK
# Key:
# Assay in all cases: MAPPIT interaction score (arbitrary units); higher = stronger binary interaction signal, active = hit call of the paper;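 active = MAPPIT score above the 99th percentile of random reference set scores in the same batch; inactive = at or below it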
# [1] = target: CG2017; settings: MAPPIT configuration: N-N; pair source set: screen_1
# [2] = target: CG2021; settings: MAPPIT configuration: N-N; pair source set: DPIM
# [3] = target: CG2852; settings: pair source set: Lit-BM-16
# [4] = target: CG2199; settings: MAPPIT configuration: N-N; pair source set: Curagen_low_conf
# [5] = target: Paics; settings: MAPPIT configuration: N-N; pair source set: DPIM
# [6] = target: CG2991; settings: MAPPIT configuration: N-N; pair source set: RRS
# [7] = target: CG1971; settings: MAPPIT configuration: N-N; pair source set: Curagen_high_conf
# [8] = target: CG9986; settings: MAPPIT configuration: N-N; pair source set: Curagen_low_conf
# [9] = target: Mdr49; settings: MAPPIT configuration: N-N; pair source set: Lit-BS-16
# [10] = target: PAN3; settings: MAPPIT configuration: N-N; pair source set: Curagen_low_conf
# [11] = target: CG17991; settings: MAPPIT configuration: N-C; pair source set: screen_4
# [12] = target: park; settings: MAPPIT configuration: N-C; pair source set: screen_4
# [13] = target: CG2772; settings: pair source set: RRS
# [14] = target: CG30349; settings: MAPPIT configuration: N-N; pair source set: Curagen_low_conf
# 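Note: HEK293T cells with Epo stimulation, STAT-responsive firefly luciferase reporter, fold induction versus unstimulated cells divided by the larger fold induction of two negative controls lacking either bait or prey.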
binder,measurement,setting,value
B1,MAPPIT interaction score,[1],0.262 (inactive)
B2,MAPPIT interaction score,[2],-0.105 (inactive)
B3,MAPPIT interaction score,[3]; MAPPIT configuration: N-C,-0.281 (inactive)
same,MAPPIT interaction score,[3]; MAPPIT configuration: N-N,1.74 (inactive)
B4,MAPPIT interaction score,[4],-0.422 (inactive)
same,MAPPIT interaction score,[5],1.6 (inactive)
B5,MAPPIT interaction score,[6],-0.317 (inactive)
B6,MAPPIT interaction score,[7],-0.147 (inactive)
same,MAPPIT interaction score,[8],-0.191 (inactive)
same,MAPPIT interaction score,[9],-0.0532 (inactive)
same,MAPPIT interaction score,[10],-0.0312 (inactive)
B7,MAPPIT interaction score,[11],0.124 (inactive)
same,MAPPIT interaction score,[12],0.413 (inactive)
B8,MAPPIT interaction score,[13]; MAPPIT configuration: N-C,-0.364 (inactive)
same,MAPPIT interaction score,[13]; MAPPIT configuration: N-N,-0.357 (inactive)
B9,MAPPIT interaction score,[14],0.214 (inactive)
